Active and inactive are the calls of the source. The calls were made as follows: active = hit-call score of the fitted dose curve at least 0.9, where 1 is the maximum; inactive = score below 0.9.
read-out: Early growth response protein 1 (EGR1) transcription factor, EGR1 (gene 1958); experiment: LTEA_HepaRG_EGR1: Life Technologies and Expression Analysis (LTEA) Assay for Early growth response protein 1 (EGR1) transcription factor using HepaRG (AID 2283490); conditions: mRNA level, 48 h; actives raise or lower the signal
Summary of the method: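 HepaRG, 48 h exposure, 8-pt half-log series from 100 uM, 0.5% DMSO vehicle; EGR1 transcript by TaqMan qRT-PCR (Fluidigm array), housekeeping-normalized; bidirectional fit relative to DMSO baseline.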

Sequence of Cytochrome P450 3A7 (Homo sapiens) (P24462 whole entry, looked up): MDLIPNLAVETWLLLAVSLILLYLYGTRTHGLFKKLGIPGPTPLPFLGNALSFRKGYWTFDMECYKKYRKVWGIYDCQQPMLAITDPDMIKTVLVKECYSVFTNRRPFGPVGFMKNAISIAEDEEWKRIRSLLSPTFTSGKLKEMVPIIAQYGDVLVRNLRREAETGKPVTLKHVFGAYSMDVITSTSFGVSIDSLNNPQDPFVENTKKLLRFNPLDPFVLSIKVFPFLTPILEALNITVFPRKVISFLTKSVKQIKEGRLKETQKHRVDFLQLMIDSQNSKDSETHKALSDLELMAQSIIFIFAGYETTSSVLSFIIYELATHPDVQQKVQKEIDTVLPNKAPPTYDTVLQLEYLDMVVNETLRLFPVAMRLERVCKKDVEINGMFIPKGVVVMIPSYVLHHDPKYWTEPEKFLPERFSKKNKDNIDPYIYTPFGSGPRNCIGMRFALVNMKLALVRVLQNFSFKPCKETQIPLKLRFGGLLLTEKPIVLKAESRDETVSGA

outcome, inactive:
CCCCC(CC)COC(=O)CCCCCCCC(=O)OCC(CC)CCCC (configuration not stated), C=CCc1ccc(OC)c(OC)c1, CC(=O)O, CC(C)(O)c1ccc(CNC(=O)c2cccnc2Oc2ccc(F)cc2)cc1, NC1CCCCC1, CC(=O)O[C@]1(C(C)=O)CC[C@H]2[C@@H]3C=C(Cl)C4=CC(=O)[C@@H]5C[C@@H]5[C@]4(C)[C@H]3CC[C@@]21C, O=C(NS(=O)(=O)/C=C/c1cccs1)c1ccc(F)cc1Br, O=C(O)c1cccnc1, O=C(Oc1ccccc1)c1cccc(C(=O)Oc2ccccc2)c1, CCCC(=O)O, COC(=O)CCC(=O)OC, CC(=O)OCC(COC(C)=O)OC(C)=O, O=C1CCCCC1, CC(COCC(C)OC(=O)c1ccccc1)OC(=O)c1ccccc1 (configuration not stated), CC(C)COC(=O)CCCCC(=O)OCC(C)C, CC(C)c1cccc(C(C)C)c1, C/C=C/c1ccc(OC)cc1, CN(C)CCCN(C)CCCN(C)C, CCOCCOCCO, CCCCC(CC)COP(=O)(OCC(CC)CCCC)OCC(CC)CCCC (configuration not stated), CCCCCCCCCCCCCCCCO, CC(N)=O, CCCCCCC(CCCCCCCCCCC(=O)OCC(COC(C)=O)OC(C)=O)OC(C)=O (configuration not stated), NC(=Nc1ccccc1)Nc1ccccc1, Cc1cn([C@H]2C=C[C@@H](CO)O2)c(=O)[nH]c1=O, CCCCCCCC(=O)OC, CCCCC(CC)CO (configuration not stated)

AC50, active:
O=C(N[C@@H](c1ccccc1)[C@@H]1CCCCN1)c1cccc(C(F)(F)F)c1Cl 83.3 µM, CCN(CC)CCOc1ccc(C(=C(Cl)c2ccccc2)c2ccccc2)cc1 81.3 µM

read-out: Ezrin (EZR), EZR (gene 7430); experiment: LTEA_HepaRG_EZR: Life Technologies and Expression Analysis (LTEA) Assay for Ezrin (EZR) using HepaRG (AID 2283491); conditions: mRNA level, 48 h; actives raise or lower the signal
Summary of the method: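 Gain or loss of EZR mRNA is scored relative to 0.5% DMSO in human HepaRG cultures treated 48 h with test chemicals in duplicate, eight half-log concentrations from 100 uM.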

outcome, inactive:
CCCCC(CC)COC(=O)CCCCCCCC(=O)OCC(CC)CCCC (configuration not stated), C=CCc1ccc(OC)c(OC)c1, CC(=O)O, CC(C)(O)c1ccc(CNC(=O)c2cccnc2Oc2ccc(F)cc2)cc1, NC1CCCCC1, CC(=O)O[C@]1(C(C)=O)CC[C@H]2[C@@H]3C=C(Cl)C4=CC(=O)[C@@H]5C[C@@H]5[C@]4(C)[C@H]3CC[C@@]21C, O=C(NS(=O)(=O)/C=C/c1cccs1)c1ccc(F)cc1Br, O=C(O)c1cccnc1, O=C(Oc1ccccc1)c1cccc(C(=O)Oc2ccccc2)c1, CCCC(=O)O, COC(=O)CCC(=O)OC, CC(=O)OCC(COC(C)=O)OC(C)=O, O=C1CCCCC1, CC(COCC(C)OC(=O)c1ccccc1)OC(=O)c1ccccc1 (configuration not stated), CC(C)COC(=O)CCCCC(=O)OCC(C)C, CC(C)c1cccc(C(C)C)c1, C/C=C/c1ccc(OC)cc1, CN(C)CCCN(C)CCCN(C)C, CCOCCOCCO, CCCCC(CC)COP(=O)(OCC(CC)CCCC)OCC(CC)CCCC (configuration not stated), CC(N)=O, CCCCCCC(CCCCCCCCCCC(=O)OCC(COC(C)=O)OC(C)=O)OC(C)=O (configuration not stated), NC(=Nc1ccccc1)Nc1ccccc1, Cc1cn([C@H]2C=C[C@@H](CO)O2)c(=O)[nH]c1=O, CCCCCCCC(=O)OC, CCCCC(CC)CO (configuration not stated), O=C(N[C@@H](c1ccccc1)[C@@H]1CCCCN1)c1cccc(C(F)(F)F)c1Cl

AC50, active:
CCCCCCCCCCCCCCCCO 0.102 µM, CCN(CC)CCOc1ccc(C(=C(Cl)c2ccccc2)c2ccccc2)cc1 67.8 µM

read-out: Cytochrome P450 3A7 (Homo sapiens) (UniProt P24462); experiment: LTEA_HepaRG_CYP3A7: Life Technologies and Expression Analysis (LTEA) Assay for CYP3A7 using HepaRG (AID 2283492); conditions: mRNA level, 48 h; actives raise or lower the signal
Summary of the method: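 CYP3A7 transcript measured by qRT-PCR (ACTB, GAPDH, POLR2A normalization) after 48 h chemical exposure of HepaRG cells in duplicate. Eight half-log concentrations, maximum 100 uM, 0.5% DMSO vehicle; bidirectional curve fitting against DMSO baseline.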

outcome, inactive:
CCCCC(CC)COC(=O)CCCCCCCC(=O)OCC(CC)CCCC (configuration not stated), C=CCc1ccc(OC)c(OC)c1, CC(=O)O, NC1CCCCC1, CC(=O)O[C@]1(C(C)=O)CC[C@H]2[C@@H]3C=C(Cl)C4=CC(=O)[C@@H]5C[C@@H]5[C@]4(C)[C@H]3CC[C@@]21C, O=C(O)c1cccnc1, O=C(Oc1ccccc1)c1cccc(C(=O)Oc2ccccc2)c1, CCCC(=O)O, COC(=O)CCC(=O)OC, CC(=O)OCC(COC(C)=O)OC(C)=O, O=C1CCCCC1, CC(COCC(C)OC(=O)c1ccccc1)OC(=O)c1ccccc1 (configuration not stated), CC(C)COC(=O)CCCCC(=O)OCC(C)C, CC(C)c1cccc(C(C)C)c1, C/C=C/c1ccc(OC)cc1, CN(C)CCCN(C)CCCN(C)C, CCOCCOCCO, CCCCCCCCCCCCCCCCO, CC(N)=O, CCCCCCC(CCCCCCCCCCC(=O)OCC(COC(C)=O)OC(C)=O)OC(C)=O (configuration not stated), NC(=Nc1ccccc1)Nc1ccccc1, Cc1cn([C@H]2C=C[C@@H](CO)O2)c(=O)[nH]c1=O, CCCCCCCC(=O)OC, CCCCC(CC)CO (configuration not stated), O=C(N[C@@H](c1ccccc1)[C@@H]1CCCCN1)c1cccc(C(F)(F)F)c1Cl, CCN(CC)CCOc1ccc(C(=C(Cl)c2ccccc2)c2ccccc2)cc1

AC50, active:
CC(C)(O)c1ccc(CNC(=O)c2cccnc2Oc2ccc(F)cc2)cc1 9.92 µM, O=C(NS(=O)(=O)/C=C/c1cccs1)c1ccc(F)cc1Br 5.96 µM, CCCCC(CC)COP(=O)(OCC(CC)CCCC)OCC(CC)CCCC (configuration not stated) 5.61 µM

From PubChem BioAssay (EPA / NIEHS)
